Compounds without any hit were thinned out: in the full panel of roughly 83,000, 20% have a hit.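 Negative percent growth values reflect cell death: -40 means 40% of the cells present at the start died, and -100 means all died.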 The source made the active and inactive calls. How the source made its calls: active means growth percent below 10; inactive means the rest.
system: SF-295 CNS; assay: NCI-60 one-dose screen, 48 h (100 = growth as untreated, 0 = no growth, -100 = all killed); settings: 10 µM

| SMILES | growth |
| --- | --- |
| COc1ccc(/C=C/C(=O)c2ccc(NC(=O)CN3C(=O)NC(C)(c4ccccc4)C3=O)cc2)cc1 (stereo not drawn) | 76.1% (inactive) |
| Cc1ccc(C(C)C)cc1NC(=O)c1ccccc1O | 61.8% (inactive) |
| CC1(c2ccccc2)NC(=O)N(CC(=O)Nc2ccc(C(=O)/C=C/c3ccc(Br)cc3)cc2)C1=O (stereo not drawn) | 37% (inactive) |
| C=C[C@@]12CN3CC[C@]1(O)[C@@](C(=O)OC)(CO2)c1[nH]c2ccccc2c1C3 | 71% (inactive) |
| COc1ccc(/C=C/C(=O)c2ccc(S(=O)(=O)NCCNc3nc(Nc4ccc(F)cc4)nc(N(C)C)n3)cc2)cc1 | 23.3% (inactive) |
| O=c1oc2ccccc2cc1-c1csc(N=Nc2c(O)[nH]c3ccc(Br)cc23)n1 | 39.5% (inactive) |
| O=C(CSc1nnc(-c2c[nH]c3ccccc23)n1-c1ccccc1)Nc1ccc(C(=O)/C=C/c2ccccc2Cl)cc1 | 72% (inactive) |
| O=C(NO)c1ccc(-c2nc3ccc4[nH]ncc4c3c3c2CCCC3)cc1 | -17.9% (active) |
| CS(=O)(=O)Nc1ccc(-c2ccc3c(c2)ncn3-c2ccc(NC(=O)Nc3ccc(Br)cc3)cc2)cc1 | -38.3% (active) |
| O=C(CS(=O)(=O)c1oc(-c2ccc(Cl)cc2)nc1S(=O)(=O)c1ccc(Cl)cc1)N1CCOCC1 | 85% (inactive) |
| COc1cc(-c2nc3cc(Cl)c(Cl)cc3[nH]2)ccc1OCc1nnc(-c2ccc(Br)cc2)o1 | -46.1% (active) |
| COc1cc2c3c(n(CCCn4ccnc4)c(=O)c2cc1OC)-c1nc2c(cc1C3=O)OCO2 | -7.74% (active) |
| Cc1ccc(/C=C/C(=O)c2ccc(NC(=O)CSc3nnc(-c4c[nH]c5ccccc45)n3-c3ccccc3)cc2)cc1 | 92.4% (inactive) |

— PubChem BioAssay (NCI)
